This note sets out measurements from PubChem BioAssay (EPA / NIEHS).

Where “and” joins values, the source holds several entries; their conditions need not be identical. Identical values can stand only once. Results filed as inconclusive are left out. Calls of active or inactive are those of the source. How the source made its calls: active means hit-call score of the fitted dose curve at least 0.9, where 1 is the maximum; inconclusive means response in the unintended direction; inactive means score below 0.9.

Assay [1] in a line: ATG_XTT_Cytotoxicity: Cytotoxicity Assessment in the Attagene TRANS-FACTORIAL HepG2 Assay (AID 2283584). Summed up: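 XTT readout of cell number in transfected HepG2 cells, 24 h post-dosing; DMSO serves as negative control and baseline, with activity taken as loss of viability signal.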
Assay [2] in a line: TOX21_p53_BLA_p2_viability: Viability Assessment in the Tox21 HCT-116 p53 Agonism Beta-lactamase Assay, Phase 2 (AID 2283591).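 Further: actives lower the ATP signal meaning cytotoxicity.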 Summed up: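 HCT116 p53-bla cells, 4000/well, dosed after 5 h plating (217-fold dilution of DMSO stocks) and incubated 16 h at 37C. Viability taken as cellular ATP by CellTiter-Glo luminescence after 30 min RT; signal loss marks cytotoxicity.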
Assay [3] has as its target Cellular tumor antigen p53 (Homo sapiens) (UniProt P04637). The assay can be described thus: TOX21_p53_BLA_p2_ratio: Tox21 HCT-116 p53 Agonism Beta-lactamase Assay, Ratio, Phase 2 (AID 2283592). Summed up:
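Readout: blue/green (460/530 nm) FRET emission ratio after 2 h CCF4-AM loading at room temperature, excitation 405 nm. HCT116 p53 bla cells, 16 h compound exposure at 37C, 5% CO2; agonist direction fitted against DMSO baseline.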

Assay [4] can be described thus: TOX21_p53_BLA_p3_viability: Viability Assessment in the Tox21 HCT-116 p53 Agonism Beta-lactamase Assay, Phase 3 (AID 2283593).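 Further: cells exposed to compound for 16 h before reading.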 Summed up:
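HCT116 cells, 4000/well, dosed 5 h after plating by pin transfer (217-fold dilution from DMSO stock) and incubated 16 h at 37C, 5% CO2. Viability read as ATP luminescence with CellTiter-Glo after 30 min at room temperature.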

In assay [5] the target is Cellular tumor antigen p53 (Homo sapiens) (UniProt P04637). The assay can be described thus: TOX21_p53_BLA_p3_ratio: Tox21 HCT-116 p53 Agonism Beta-lactamase Assay, Ratio, Phase 3 (AID 2283596). Summed up: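 Cells were seeded at 4000/well, rested 5 h at 37C, then dosed with DMSO compound solutions (217-fold dilution) for 16 h. CCF4-AM substrate was loaded for 2 h at room temperature, and the 460/530 nm emission ratio was fitted for gain of signal versus DMSO.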

Assay [6] is described as follows: TOX21_p53_BLA_p5_viability: Viability Assessment in the Tox21 HCT-116 p53 Agonism Beta-lactamase Assay, Phase 5 (AID 2283600). Summed up: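 ATP luminescence (CellTiter-Glo, 30 min, RT) served as the viability read-out, with loss of signal indicating cytotoxicity. Compounds in DMSO were pinned at a 217-fold dilution onto 4000 cells/well and incubated 16 h, 37C.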

Assay [7] deals with Cellular tumor antigen p53 (Homo sapiens) (UniProt P04637). Briefly: TOX21_p53_BLA_p4_ratio: Tox21 HCT-116 p53 Agonism Beta-lactamase Assay, Ratio, Phase 4 (AID 2283601). Summed up: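 HCT-116 p53 beta-lactamase reporter cells (4000/well) preincubated 5 h, then compound (217-fold dilution of DMSO stock) for 16 h at 37C. CCF4-AM substrate added 2 h at room temperature; 460/530 nm emission ratio fitted upward versus DMSO.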

Assay [8] shares this target. Briefly: TOX21_p53_BLA_p5_ratio: Tox21 HCT-116 p53 Agonism Beta-lactamase Assay, Ratio, Phase 5 (AID 2283599). Summed up:
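HCT-116 p53-bla cells (4000/well) plated 5 h, dosed with compound (217-fold DMSO dilution) for 16 h at 37 C; CCF4-AM substrate 2 h at room temperature. Activity is the 460/530 nm emission ratio (405 nm excitation), fitted in gain-of-signal direction versus DMSO.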

Assay [9] in a line: TOX21_p53_BLA_p4_viability: Viability Assessment in the Tox21 HCT-116 p53 Agonism Beta-lactamase Assay, Phase 4 (AID 2283597).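 Further: hits lower the luminescence signal meaning cytotoxicity.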 Summed up: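 ATP content by CellTiter-Glo luminescence, 30 min RT, read after the beta-lactamase ratio step. Cells: HCT116, 4000/well, compound added after 5 h, exposure 16 h at 37C. Signal loss = reduced viability.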
Assay [10] deals with Thyroperoxidase (TPO), gene 54314. Briefly: CCTE_Simmons_AUR_rTPO: CCTE's Amplex UltraRed Assay for Thyroperoxidase (TPO) Inhibition, Simmons Lab (AID 2283662).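 Further: potency for loss of signal meaning inhibition of peroxidase activity.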 Summed up:
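Endpoint is decreased Amplex UltraRed fluorescence after a 30-min, 37C reaction of rat thyroid microsomes with 300 uM H2O2. Eight test concentrations (5 nM–87.5 uM final) in 0.5% DMSO, three biological replicates each.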

Cellular tumor antigen p53 (Homo sapiens), sequence (P04637 whole entry, looked up): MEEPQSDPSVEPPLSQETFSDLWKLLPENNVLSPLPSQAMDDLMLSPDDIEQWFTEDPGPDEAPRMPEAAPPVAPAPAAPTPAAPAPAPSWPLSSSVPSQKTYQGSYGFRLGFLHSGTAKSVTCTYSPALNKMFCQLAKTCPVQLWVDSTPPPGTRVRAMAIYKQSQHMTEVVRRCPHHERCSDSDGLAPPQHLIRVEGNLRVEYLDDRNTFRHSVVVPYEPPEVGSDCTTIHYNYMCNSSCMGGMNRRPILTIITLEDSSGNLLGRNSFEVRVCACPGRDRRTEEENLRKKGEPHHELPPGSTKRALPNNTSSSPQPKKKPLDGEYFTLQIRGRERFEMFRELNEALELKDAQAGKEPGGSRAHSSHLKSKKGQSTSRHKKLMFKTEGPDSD

Regarding `O=C(C=Cc1ccccc1)OCC=Cc1ccccc1`, the call in assay [1], in [2], in assay [3], in assay [4], in assay [5] and in [6] was inactive. In assay [7], the outcome was inactive.

On to `CCC(=O)OCCc1ccccc1`, for which the result in assay [3], in [5], in assay [8], in [6] and in assay [7] was inactive.

With `Nc1ccc(S(=O)(=O)Nc2nccs2)cc1`, the outcome in assay [3], in assay [4], in [5], in [8], in assay [6] and in assay [7] was inactive.

Consider `OC[C@@H](O)[C@@H](O)[C@H](O)[C@@H](O)CO`, for which the call in assay [1], in assay [2], in assay [3], in assay [4], in assay [5] and in assay [8] was inactive. Moreover, the result in assay [6] and in assay [7] was inactive.

Regarding `COC(=O)C1CCC(C(=O)OC)CC1` (stereo unspecified), the outcome in assay [1], in assay [3], in [4], in [5], in assay [9] and in [8] was inactive. Moreover, the call in [6] and in assay [7] was inactive.

On to `CCCCCCOC(=O)c1ccccc1O`, for which the compound was called inactive in assay [1], in assay [3], in assay [4], in assay [5], in [9] and in [8]. Moreover, the call in [6] was inactive.

Regarding `CCc1ccc(C(c2ccc(CC)cc2)C(Cl)Cl)cc1`, the outcome in assay [2], in [3], in assay [4], in assay [5], in assay [9] and in assay [8] was inactive. The compound was called inactive in assay [6] and in assay [7].

For `Oc1ccc(Nc2ccccc2)cc1`, the result in assay [3], in assay [4], in assay [5], in assay [8] and in [7] was inactive.

As for `CC/C=C\CCOC(C)=O`, the call in assay [1], in assay [2], in assay [4], in assay [5], in assay [8] and in assay [7] was inactive.

As for `CCCCCCOC(=O)c1ccccc1`, the compound was called inactive in [1], in [2], in assay [3], in assay [4], in [9] and in assay [8]. For the same compound, the compound was classed as inactive in assay [6] and in [7].

Consider `CCCCCC=O`, for which the compound was called inactive in assay [1], in [2], in assay [3], in assay [5], in [9] and in assay [8]. For the same compound, in assay [6], the compound was called inactive.

Regarding `C1COCCN1`, the result in [1], in assay [2], in [3], in assay [4], in assay [5] and in assay [9] was inactive. For the same compound, the outcome in [8], in assay [6] and in [7] was inactive.

Take `CCCCNc1ccccc1`: the compound was classed as inactive in assay [1], in assay [2], in assay [3], in assay [4], in assay [5] and in assay [9]. Besides, the result in [8] and in assay [7] was inactive.

`CCCCOc1ccc(N)cc1`: the call in [2], in assay [3], in [5], in assay [9], in [8] and in [6] was inactive. For the same compound, in [10], the concentration at half-maximal activity (AC50) was 0.869 µM (active).

Take `CC(CCl)OP(=O)(OC(C)CCl)OC(C)CCl` (stereo unspecified): the result in assay [1], in assay [2], in assay [4], in assay [5], in assay [9] and in assay [6] was inactive. Also, the result in [7] was inactive.

Take `O=S(=O)(O)c1ccc2ccccc2c1`: the call in assay [1], in assay [2], in [3], in assay [4], in assay [9] and in assay [8] was inactive. In addition, the call in [6] and in [7] was inactive.

Regarding `CCN(Cc1cccc(S(=O)(=O)O)c1)c1ccc(C(=C2C=CC(=[N+](CC)Cc3cccc(S(=O)(=O)O)c3)C=C2)c2ccc(O)cc2S(=O)(=O)[O-])cc1`, in assay [1], the compound was called inactive. The AC50 in assay [10] was 19.1 µM (active).

With `Nc1cc(Cl)c(N)c(Cl)c1`, the outcome in [1], in [2], in assay [3], in assay [4], in assay [9] and in assay [7] was inactive.

Take `CCN(CC)c1ccc2c(C)cc(=O)oc2c1`: the result in assay [1], in [2], in assay [4], in [9] and in assay [6] was inactive. The AC50 is 36.8 µM (active) and 44.9 µM (active) in [3]; 40.9 µM (active) and 38.6 µM (active) in assay [5]; 38.6 µM (active) and 31.6 µM (active) in assay [8]; 41.6 µM (active) and 36 µM (active) in assay [7].

Consider `Cc1cc(C)cc(O)c1`, for which the compound was classed as inactive in assay [1], in [2], in [3], in assay [5], in assay [8] and in assay [7].

Turning to `CN(C)Cc1ccccc1O`, the compound was called inactive in assay [1], in assay [2], in assay [3], in [9], in [8] and in [6]. For the same compound, in assay [7], the outcome was inactive.

For the compound `C(=C(c1ccccc1)c1ccccc1)c1ccccc1`, the compound was classed as inactive in assay [1], in assay [2], in assay [3], in assay [4], in [9] and in assay [8]. Further, the compound was called inactive in assay [6].
